Here are results for 46 molecules from PubChem BioAssay AID2685 (National Center for Advancing Translational Sciences (NCATS), 2010).

The whole screen tested about 320,000 compounds, of which about 2,100 (0.66%) were called active. Inconclusive results (about 53%) are left out. The call rests on the fitted dose curve; in most records, active means well fitted inhibition curve with a large enough effect in the signal ratio, with a control signal flat (not every such curve was filed as active); inconclusive means small, poorly fitted or top-dose-only effect, or effect the other way, or a change in a side signal; inactive means flat fitted curve, though single readings scatter; the % refers to the signal ratio. The list comes from a sample in which actives are over-represented; it also holds similar structures and randomly drawn compounds.
Potency means the concentration at half of the fitted maximal effect.

This experiment is described as follows: qHTS Assay for Lipid Storage Modulators in Drosophila S3 Cells.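 On cell number change: cells counted by Cell Tracker Red CMTPX staining in the red channel.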 On lipid storage change, negative = inhibition: on the % scale 0 is the no-effect control and ±100 the full control effect. The following applies: BODIPY lipid droplet fluorescence, 18-24 h, cells fed with added oleic acid; cell number change: measured here: cell count max response; series mostly up to 46.1 µM; lipid storage change, negative = inhibition: at the top concentration. Put shortly: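 Laser-scanning cytometry quantifies lipid droplet accumulation (500–530 nm total intensity; droplet/cell object ratio) in oleic acid-fed (400 uM added) Drosophila S3 cells treated with a concentration series. 20 uM Triacsin C defined 100% inhibition.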
In the case of `O=C(c1ccc(F)cc1)C1CCN(C(=O)Nc2ccc(F)cc2F)CC1`, the “lipid storage change, negative = inhibition” value is 12.9% (inactive) and the cell number change stood at 14.5%.

Regarding `N/C(=N\OC(=O)Cc1ccccc1[N+](=O)[O-])c1cccc(Br)c1`, the “lipid storage change, negative = inhibition” value was -1.94% (inactive) and the cell number change amounted to -2.3%.

Consider `Cn1c(=O)c2c(nc(SCc3ccccn3)n2C)n(C)c1=O`, for which the “lipid storage change, negative = inhibition” value is 14.3% (inactive) and the cell number change worked out at -19.6%.

On to `Cc1ccc(S(=O)(=O)N2CCC(=O)N(CCOCc3ccccc3C)CC2)cc1`, for which the “lipid storage change, negative = inhibition” value was 27.7% (inactive) and the cell number change stood at -1.04%.

Turning to `Cc1c(C)c2ccc(OCC(=O)N3CC[C@@]4(O)CCCC[C@H]4C3)cc2oc1=O`, the “lipid storage change, negative = inhibition” value is -15.4% (inactive) and the cell number change is 0.17%.

Turning to `Cc1ccn(CC(=O)N2CCCC(N3CCN(Cc4ccc5c(c4)OCO5)CC3)C2)n1` (centres undefined), the “lipid storage change, negative = inhibition” value is 7.81% (inactive) and the cell number change amounted to 8.09%.

As to `Cc1c([N+](=O)[O-])c([N+](=O)[O-])nn1CC(=O)NCCc1ccccc1`, the “lipid storage change, negative = inhibition” value was -10.5% (inactive) and the cell number change was 2.95%.

With `COc1ccc(/C=C/C(=O)N2CCNC(=O)C2)c(OC)c1`, the call was inactive.

For the molecule `O=C(Nc1ccccc1C(=O)NC1CC1)c1ccccc1`, the “lipid storage change, negative = inhibition” value was 3.91% (inactive) and the cell number change came out at 10.8%.

On to `COCCCNC(=O)COc1cc2c(c3oc(=O)c(C)c(C)c13)CCC(C)(C)O2`, for which the “lipid storage change, negative = inhibition” value is -1.02% (inactive) and the cell number change was 14.5%.

Regarding `O=C(CN1C(=O)c2ccccc2C1=O)Nc1ccc(-c2nc3ccccc3o2)cc1`, the result was inactive.

For the molecule `CCOC(=O)C1CCCN(CCC(C)c2ccccc2)C1` (centres undefined), the “lipid storage change, negative = inhibition” value is 13.5% (inactive) and the cell number change is 2.31%.

For `COc1ccc(NS(=O)(=O)c2cccc(C(=O)NCC(c3ccco3)N3CCCC3)c2)cc1` (centres undefined), the “lipid storage change, negative = inhibition” value was 16.7% (inactive) and the cell number change was determined as 21.4%.

For the molecule `COc1ccc(Cl)cc1NC(=O)CN(C)C1CCCCC1`, the “lipid storage change, negative = inhibition” value is 10.9% (inactive) and the cell number change worked out at -8.15%.

As to `CCOC(=O)c1csc(NC(=O)c2cccs2)n1`, the Potency is 20.6 µM (active) and the cell number change was -11.6%.

On to `COc1ccc(C(=O)Nc2nc(-c3ccccc3)c(C(C)=O)s2)c(OC)c1`, for which the “lipid storage change, negative = inhibition” value is -6.74% (inactive) and the cell number change was -8.6%.

Consider `CS(=O)(=O)N(CC(=O)NCC1CCCO1)c1ccc(F)c(Cl)c1` (centres undefined), for which the Potency is 14.6 µM (active) and the cell number change stood at -13%.

For the molecule `O=C(C1CCN(C2CCN(C/C=C/c3ccccc3)CC2)CC1)N1CCOCC1`, the “lipid storage change, negative = inhibition” value is 0.713% (inactive) and the cell number change was 7.25%.

For `Cc1cc2occ(CC(=O)Nc3nccs3)c2cc1C(C)C`, the call was inactive.

For the molecule `Cc1cccn2c(=O)c3cc(C(N)=S)c(=N)n(CCCOC(C)C)c3nc12`, the Potency was 9.2 µM (active) and the cell number change is 3.82%.

As to `O=C(Nc1ncccn1)c1cccc(F)c1`, the “lipid storage change, negative = inhibition” value is 20.9% (inactive) and the cell number change is -18.7%.

Take `Cc1ccc[n+](CC(=O)c2ccc(Cl)cc2)c1`: the “lipid storage change, negative = inhibition” value was -24.8% (inactive) and the cell number change was 2.36%.

For `COc1ccc(NC(=O)Nc2nnc(-c3ccco3)s2)cc1`, the “lipid storage change, negative = inhibition” value is -13.5% (inactive) and the cell number change is 3.5%.

With `CC1CCN(c2ccc(NC(=O)c3ccc([N+](=O)[O-])o3)cc2)CC1`, the Potency is 16.4 µM (active) and the cell number change is 0.613%.

Regarding `CCn1cc(C(=O)N(C)Cc2ccc(OC(F)F)cc2)c(=O)c2ccc(C)nc21`, the Potency was 18.4 µM (active) and the cell number change is 19.2%.

Turning to `CCN1c2ccccc2S(=O)(=O)c2ccccc21`, the Potency is 1.84 µM (active) and the cell number change came to -15.5%.

Regarding `CCCn1c(C)cc(C(=O)COc2ccc(C)nc2[N+](=O)[O-])c1C`, the “lipid storage change, negative = inhibition” value was 5.96% (inactive) and the cell number change turned out to be 5.33%.

On to `COc1ccc(S(=O)(=O)NC2CCCC2)cc1NC(C)=O`, for which the “lipid storage change, negative = inhibition” value was -1.83% (inactive) and the cell number change was 17.4%.

For `CC(=O)N1CC2(NC(=O)c3ccccc3N2)c2ccccc21` (centres undefined), the “lipid storage change, negative = inhibition” value is -3.02% (inactive) and the cell number change turned out to be 1.06%.

For the molecule `Oc1nc(Nc2ccc(F)cc2)sc1/C=C1\C=Nc2ccccc21`, the “lipid storage change, negative = inhibition” value is -6.38% (inactive) and the cell number change is -4.17%.

As to `CC(=O)Nc1cccc(C(=O)/C=C/c2ccc[nH]2)c1`, the “lipid storage change, negative = inhibition” value is -0.805% (inactive) and the cell number change was 9.89%.

`COc1ccc(NC2CCCN(C(=O)CSc3ccccc3)C2)cc1` (centres undefined): the molecule was called inactive and the cell number change amounted to 3.54%.

For `Cc1c(N=Cc2ccccn2)c(=O)n(-c2ccccc2)n1C`, the Potency is 16.4 µM (active) and the cell number change was found to be -11.2%.

As to `CCC(=O)N(CCC(c1ccccc1)c1ccco1)Cc1cccs1` (centres undefined), the “lipid storage change, negative = inhibition” value is 3.42% (inactive) and the cell number change is 1.01%.

In the case of `O=C(/C=C/c1ccc2c(c1)OCO2)Nc1nncs1`, the “lipid storage change, negative = inhibition” value was 2.26% (inactive) and the cell number change is 12.8%.

As for `COc1cc(NC(=O)C2=CC(c3ccc(C)cc3)=NS(=O)(=O)N2C)cc(OC)c1OC`, the Potency was 1.46 µM (active) and the cell number change was -6.34%.

Regarding `Cc1ccc(NS(=O)(=O)c2ccc3c(c2)NC(=O)CO3)c(C)c1`, the molecule was classed as inactive and the cell number change was -9.44%.

As for `CNCCCOc1ccc(C)cc1Br`, the Potency is 20.6 µM (active) and the cell number change was -34.9%.

On to `CC(C(=O)NCCc1ccc(Cl)cc1)n1c(=O)c2cccn2c2cccnc21` (centres undefined), for which the Potency was 0.517 µM (active) and the cell number change is -6.73%.

With `Cc1ccc(S(=O)(=O)N2CC(=O)Nc3ccccc32)c(C)c1NS(C)(=O)=O`, the “lipid storage change, negative = inhibition” value was -1.89% (inactive) and the cell number change was -8.89%.

As to `O=S(=O)(Nc1ccc(Cl)cn1)c1ccccc1`, the “lipid storage change, negative = inhibition” value is -4.96% (inactive) and the cell number change is 14.4%.

`O=C(Nc1cccc(C(F)(F)F)c1)c1cccnc1NCCO`: the Potency is 9.2 µM (active) and the cell number change was 17.5%.

As for `C/C(=N/NC(=O)c1ccc2nc[nH]c2c1)c1cccs1`, the “lipid storage change, negative = inhibition” value is 10.5% (inactive) and the cell number change is 9.11%.

For the molecule `CCOC(=O)c1cc(C)nc(Sc2ccc(C)cc2)c1C#N`, the “lipid storage change, negative = inhibition” value is 6.61% (inactive) and the cell number change is 3.68%.

`COc1ccc(Cc2noc(CN3CCN(Cc4csc(C)n4)CC3)n2)cc1OC`: the “lipid storage change, negative = inhibition” value was 19.7% (inactive) and the cell number change is 3.13%.

On to `COc1ccc(N(C)S(=O)(=O)c2cccc(C(=O)Nc3nnc(C)s3)c2)cc1`, for which the outcome was inactive and the cell number change is -20.6%.
